Source: PubChem BioAssay AID624296 (National Center for Advancing Translational Sciences (NCATS), 2012)
About 9,900 (2.8%) of roughly 350,000 compounds were called active. Not shown: some 15% with an inconclusive outcome. Only a selection was taken, and actives are over-represented in it overall. Values without a mark were called inactive. The call rests on the fitted dose curve; in most records, active means well fitted activation curve with a large enough effect; inconclusive means small, poorly fitted or top-dose-only effect; inactive means no such curve, though single readings can be large or run the other way.

test: A quantitative high throughput screen for small molecules that induce DNA re-replication in MCF 10a normal breast cells.; further: nearly all actives have a fitted effect of over 50% in size; on activity, positive = re-replication: % of control where 0% means no effect; conditions: MCF 10A DNA re-replication, Hoechst nuclear intensity, 48 h; series mostly up to 46.1 µM; activity, positive = re-replication: at the top concentration
Potency means the concentration at half of the fitted maximal effect.

Structure (SMILES)	activity, positive = re-replication [%]	Potency
O=C(CN1C(=O)NC(Cc2c[nH]c3ccccc23)C1=O)Nc1ccccc1C(F)(F)F (configuration not stated)	3.41	–
O=C(O[C@H]1[C@H](Cc2ccccc2)NS(=O)(=O)[C@H]2C[C@@H]3C=C[C@]12O3)c1ccc([N+](=O)[O-])cc1	0.151	–
Cn1c(N)c(C(=O)COC(=O)COc2ccc(Cl)cc2)c(=O)n(C)c1=O	-4.1	–
NC(=O)Nc1ccc(C(=O)OCC(=O)NC2CCCc3ccccc32)cc1 (configuration not stated)	3.28	–
O=C(c1[nH]ncc1-c1ccc(Cl)cc1)C1CO1 (configuration not stated)	–	3.66 µM (active)
O=C(CSc1nc2[nH]c(=O)[nH]c(=O)c2s1)Nc1cccc(F)c1	8.68	–
COC1=CC(=O)OC(C)(c2ccccc2)C1 (configuration not stated)	-7.01	–
CN(C)CCNC(=O)c1ccc(Cl)c2cc3ccccc3nc12	12	–
NC(=O)c1ccc(N2CCCC2)nc1	-25.7	–
Nc1ccccc1SC(C[N+](=O)[O-])c1ccccc1 (configuration not stated)	–	10.3 µM (active)
Cc1cc(C)cc(NC(=O)C(c2ccccc2)N2CCN(CC(=O)N3CCCC3)CC2)c1 (configuration not stated)	0.469	–
CCN(CC(=O)Nc1ccc(OC)cc1)C(=O)c1ccc(Cl)c(S(=O)(=O)N2CCCC2)c1	11.8	–
Nc1cc(=O)n(Cc2ccccc2)c(=O)n1Cc1ccccc1	4.05	–
COc1ccc(-c2cc3ccc(OCc4nn[nH]n4)cc3oc2=O)cc1	2.51	–
NS(=O)(=O)c1ccc(CNC(=S)NC(=O)c2ccco2)cc1	-22.5	–
CCOC(=O)N1CCN(C(=O)c2ccc(S(=O)(=O)Nc3cccc(C(F)(F)F)c3)cc2)CC1	31.5	–
COc1ccc2c(c1)C(=O)CC(c1ccccc1)O2 (configuration not stated)	15.4	–
CC1CC(C)CN(C(=O)COC(=O)c2ccc3ncsc3c2)C1 (configuration not stated)	1.27	–
COc1cccc(N2CCN(CC(=O)Nc3ccnn3C3CCCC3)CC2)c1	8.58	–
CCS(=O)(=O)Nc1ccc(C2=NN(C(C)=O)C(c3cccs3)C2)cc1 (configuration not stated)	–	9.2 µM (active)
Cc1nnc(OCC(=O)NCCC2=CCCCC2)c2ccccc12	–	20.6 µM (active)
Cc1ccc(CSc2ccc(S(=O)(=O)N3CCCCC3)cn2)cc1	14	–
COc1ccc(CNC(=O)COC(=O)c2sccc2C)cc1OC	-0.751	–
C=CCN1C2CCCC1CC(NC(=S)Nc1cccc(OC)c1)C2 (configuration not stated)	26.8	–
Cc1nn(Cc2ccc(Cl)cc2)c(Cl)c1/C=N/NC(=O)c1cccnc1	-11	–

Structure (SMILES)	activity, positive = re-replication [%]	Potency
Cc1cc(C)c(C#N)c(SCC(=O)N(CC(C)C)C2CCS(=O)(=O)C2)n1 (configuration not stated)	0.222	–
CCOC(=O)/C(C#N)=C/c1cn(CCC(=O)O)nc1-c1ccc(Br)cc1	18	–
CC(NC(=O)c1ccccc1)C(=O)Nc1ccccc1 (configuration not stated)	-2.99	–
C[C@H](NS(=O)(=O)c1ccc(Cl)cc1)C(=O)OCC(=O)N1CCOCC1	-7.44	–
Cc1ccc(-c2n[nH]c(=S)n2/N=C/c2cc3c(cc2[N+](=O)[O-])OCO3)cc1	12.5	–
O=C1CCC/C=C\C[C@@H](CC(=O)N(CCO)Cc2ccccc2)C(=O)NCCO1	-0.188	–
O=C(COc1ccccc1F)Nc1nc(-c2ccccn2)cs1	18	–
COc1ccc(Cl)cc1C(=O)NNC(=S)NC(=O)/C=C/c1ccco1	13.6	–
COc1ccccc1C(=O)NCC(=O)NCCSc1ccc(Br)cc1	-0.726	–
O=C(O)CCC(=O)N(Cc1ccccc1)Cc1ccccc1	–	0.731 µM (active)
S=c1[nH]nc(CSCc2ccc(Cl)cc2Cl)n1-c1ccccc1	–	20.6 µM (active)
COc1ccc(NC(=O)CSc2nnc(C3CC3)n2C)cc1S(=O)(=O)N1CCCCC1	-2.92	–
Cc1c[n+]([O-])ccc1[N+](=O)[O-]	142	–
CC(=O)OCC1(O)CC23CCC4c5ccoc5CCC4(C)C2CCC1C3 (configuration not stated)	4.61	–
O=C1NC(c2ccccc2)Cc2ccncc21 (configuration not stated)	1.31	–
Cc1ccccc1-n1c(C)cc(/C=C2\NC(=O)NC2=O)c1C	–	25.9 µM (active)
COC(=O)[C@]1(CC(C)C)N[C@H](c2ccc(SC3CCCCC3)cc2)[C@@H]2C(=O)N(C)C(=O)[C@@H]21	-1.67	–
COc1ccccc1CNC(=O)COC(=O)c1cccs1	-5.75	–
O=C(CC(O)(C(F)(F)F)C(F)(F)F)Nc1ccc(Cl)c(Cl)c1	–	5.8 µM (active)
CCN(CC)c1ccc(/C=N/NC(=O)c2cnccn2)c(O)c1	–	18.4 µM (active)
CCN(CC)c1ccc(NC(=O)CN2C(=O)NC3(CCc4ccccc43)C2=O)cc1 (configuration not stated)	-1.6	–
CCN(c1ccccc1)S(=O)(=O)c1cc(C(=O)NCc2ccccn2)ccc1C	3.72	–
COc1ccc(S(=O)(=O)N2CCN(c3cnccn3)CC2)cc1	2	–
CC(C)=CCc1ccc(O)c(=O)cc1C(C)C	–	20.6 µM (active)
O=C(NCc1ccc2c(c1)OCO2)c1cc(F)c(F)cc1Cl	-0.612	–

Structure (SMILES)	activity, positive = re-replication [%]	Potency
CN(C)C(=O)CCc1ccc2c3c([nH]c2c1)[C@]1(CCc2ccccc2)[C@@H](C(=O)N2CCCCC2)C[C@H](CC(=O)NCCC2=CCCCC2)C(=O)N1CC3	9.25	–
CC(C)Cn1c(SCC(=O)Nc2ccc(Cl)cc2F)nc(O)cc1=O	4.29	–
Cc1cc(C)cc(-c2nnc(SCC(=O)NC3CC3)o2)c1	-7.62	–
O=C(/C=C/c1ccc([N+](=O)[O-])o1)NNC(=O)c1ccc(F)cc1	–	9.2 µM (active)
CCSc1nnc(NC(=O)c2ccc(C)cc2)s1	-13	–
CCn1ccnc1CN(C)C(=O)c1cc(COc2ccc(Cl)cc2OC)on1	-7.68	–
CCc1c(Nc2ccccc2C)nc(N)[nH]c1=O	-6.06	–
COc1ccc(C(=O)CSc2nc(C)cc(C)n2)cc1[N+](=O)[O-]	19.8	–
Cc1cc(Nc2ccc(Cl)cc2)nc(N2CCOCC2)n1	4.08	–
CSCCC(NC(=O)c1ccccc1)C(=O)N1CCCCCCC1 (configuration not stated)	-1.68	–
CC(C)(C)OC(=O)NCCCCCNC(=O)c1nc[nH]c1C(=O)NCc1ccccc1	19.9	–
CCS(=O)(=O)C1=NSC2=NC(=O)/C(=C\c3ccc(OS(=O)(=O)c4ccccc4)cc3)C(=N)N21	-5.59	–
N#Cc1c(-c2ccccc2)c(-c2ccccc2)n[nH]c1=O	–	2.59 µM (active)
CCOc1ccc(CCNC(=O)COC(=O)C2CCN(S(=O)(=O)c3ccccc3)CC2)cc1OCC	-3.91	–
CN(CC(=O)NCC(c1ccccc1)N1CCCC1)S(=O)(=O)c1ccc(Cl)cc1 (configuration not stated)	13.6	–
Cc1cnc(NC(=O)c2ccc(Cl)nc2)s1	0.739	–
CCNc1nc(NCC)nc(N/N=C/c2ccc(O)c(OC)c2)n1	-0.389	–
COc1cc(/C=N/NC(=S)Nc2cccnc2)cc(OC)c1O	7.2	–
CC(C)(C)OC(=O)C[C@@H]1C/C=C\C[C@@H](CC(=O)N[C@H](CO)Cc2ccccc2)C(=O)NC[C@@H](c2ccccc2)OC1=O	0.345	–
CC(C)[C@@H](C(=O)OCC(=O)c1ccc2c(c1)NC(=O)CO2)N1C(=O)c2ccccc2C1=O	14.5	–
COc1ccc(C2=Nn3c(nnc3-c3ccccc3OC)SC2)cc1OC1CCCC1	–	0.651 µM (active)
COc1ccc2[nH]c3c(c2c1)CCN1C(=O)C(CC(=O)NCCc2ccccn2)C[C@H](C(=O)N2CCOCC2)[C@@]31C (some centres not stated)	1.89	–
CC(=O)Nc1ccc(-c2cn3cccnc3n2)cc1	11.3	–
COc1cccc(-c2cc(C(=O)N/N=C/c3ccc(OC)c(COC(C)=O)c3)c3ccccc3n2)c1	9.77	–
O=C(CN1C(=O)NC2(CCOc3ccccc32)C1=O)Nc1cccc([N+](=O)[O-])c1 (configuration not stated)	-0.599	–

Structure (SMILES)	activity, positive = re-replication [%]	Potency
Cc1nc(SCC(=O)NC2CCCCC2C)c(C#N)c(C)c1C (configuration not stated)	0.386	–
CCOc1ccc(C(=O)Nc2cc(OC)ccc2OC)cc1	1.23	–
COc1ccc2[nH]c3c(c2c1)CCN1C(=O)C(CC(=O)NCCCN(C)C)C[C@H](C(=O)N2CCOCC2)[C@@]31CCC1CCCC1 (some centres not stated)	10.8	–
O=C(Nc1ccc(Br)cn1)c1ccc([N+](=O)[O-])o1	–	4.11 µM (active)
Cc1ccccc1NC(=O)Cn1c(=O)n(CC2CCCO2)c(=O)c2ccccc21 (configuration not stated)	-2.54	–
Cc1ccc(CNC(=O)CCNC(=O)Cn2ccc3ccccc3c2=O)cc1	-0.229	–
CC(C)(C)OC(=O)C[C@@H]1C/C=C\C[C@@H](CC(=O)N(CCO)Cc2ccccc2)C(=O)N[C@H](Cc2ccccc2)COC1=O	–	20.6 µM (active)
C[C@H](O)[C@@H]1C(=O)N2CCc3ccc(N4CCOCC4)cc3[C@@H]2C[C@@H]1N(C)C(=O)C(C)(C)C	-15.5	–
CC(CC(=O)Nc1ccccc1)n1ccnc1 (configuration not stated)	–	0.92 µM (active)
CCC1(CC)NC(=O)N(CC(=O)OCC(=O)c2cc(C)c(C)cc2C)C1=O	3.4	–
CC1CCCC(NC(=O)c2cc(S(=O)(=O)N3CCCCC3)ccc2Cl)C1C (configuration not stated)	-4.65	–
CCOC(=O)C1(Cc2cccc(OC)c2)CCN(C(C)COC)CC1 (configuration not stated)	11.2	–
CCOC(=O)C1=C(CC)Nc2ccccc2N=C1N	-1.41	–
Cc1ccccc1N1CCN(S(=O)(=O)c2ccc3ccccc3c2)CC1	17.8	–
COc1ccccc1N1CCN(C(=O)C2Cc3ccccc3CN2C(=O)c2ccco2)CC1 (configuration not stated)	29.1	–
CCOC(=O)N(Cc1ccccc1)C1CC1	-3.86	–
CC(=O)Nc1ccc(S(=O)(=O)NC(C)C(=O)OCCOc2ccc(F)cc2)cc1 (configuration not stated)	-3.06	–
Cc1cccc(CS(=O)(=O)c2ncc(Cl)c(C(=O)Nc3ccc(F)cc3)n2)c1	28.2	–
Cc1oc2c(F)c(F)c(F)c(F)c2c1S(=O)(=O)Nc1cccc(C(F)(F)F)c1	–	16.4 µM (active)
CC/C(=C\c1ccc(Cl)cc1)c1ccncc1	8.16	–
COc1ccc(/C=N/NC(=O)c2ccccc2)cc1OS(=O)(=O)c1ccccc1	–	20.6 µM (active)
O=C(CCN1CCc2ccccc2C(O)(c2ccccc2)C1)c1ccc2c(c1)OCCO2 (configuration not stated)	–	6.51 µM (active)
